# mHTT-CaM PPI inh: mutant huntingtin-calmodulin interaction inhibitors – biochemical, AlphaScreen, primary screen | AID 1671202, 2021 | AlphaScreen His-mHTT/GST-CaM binding, luminescence | P42858 | 190,000 tested, 3.6% active | inhibition, % at 15 µM;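 note: 0% = both proteins with DMSO and 100% = one protein alone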
# Pf apPOL inh: Pf-apPOL inhibitors, biochemical, fluorescence | Plasmodium falciparum apicoplast DNA polymerase (apPOL) | Recombinant Pf-apPOL, molecular beacon fluorescence, 1.5 h | inhibition, % at 10 µM | 210,000 tested, 0.25% active
# * hit, by the source's call; . = not tested or not shown; ! = not confirmed by another sample. An excerpt weighted towards active compounds, which were near 3.6% of everything screened. Cut-off read from the data, not from the text of the source: active = inhibition above about 50%; inactive = the rest.
SMILES,mHTT-CaM PPI inh,Pf apPOL inh
COc1ccc([N+](=O)[O-])cc1C1=N/C(=C/c2ccccc2C(F)(F)F)C(=O)O1,1,-4
CC(C)c1noc(C2CCCN2Cc2ccccn2)n1 (centres undefined),57*,-5
Cc1ccc(C(=O)CN2C(=C(O)c3ccccc3)C(=O)c3ccccc3S2(=O)=O)c(C)c1,59*,-7
COc1cccc(C(=O)N2CCN=C2SCc2cccc(F)c2)c1OC,-20,59*
O=C(Cc1cccs1)NCCOc1ccc(-c2ccccn2)nn1,100*,-2
CC(=O)c1cccc(NC(=O)N2CCCC3(C2)Nc2ccccc2NC3=NC(C)(C)C)c1 (centres undefined),27,4
Cc1ccc(NC(=O)c2noc3c2CCCC3)cc1C,-10,-5
O=C(C(c1ccccc1)c1ccccc1)N1CCN(c2ccc(F)cc2)CC1,64*,0
CCc1ccc(NC(=O)C(=O)NCCN2CCN(Cc3ccccc3F)CC2)cc1,4,-9
COc1ccc(/C=C2/SC(N3CCC(C)CC3)=NC2=O)c(OC)c1,58*,-4
COc1ccc(Cl)cc1C(=O)Nc1ccc(F)cc1,-8,1
CC12CCC(C1)C(C)(C)C2OCC(O)CN1CCN(c2cccc(C(F)(F)F)c2)CC1 (centres undefined),65*,-1
CCc1ccc(CNC(=O)C2CCN(c3cncnc3N3CCCC3)CC2)cc1,7,1
Cc1c(C(=O)NCc2ccccn2)oc2ccc(S(=O)(=O)N3CCOCC3)cc12,3,2
Cc1nc(NC(=O)CSc2nnc(CCc3nc4ccccc4s3)o2)sc1C,-7,-3
CCNC(=O)c1cc(=O)[nH]c2c(Cl)cccc12,-3,-8
Cn1c(COc2ccccc2)nn(C2c3ccccc3Oc3ccccc32)c1=S,54*,.
Cc1n[nH]c(C)c1Sc1ccccc1N=Cc1ccc(C(=O)O)cc1,2,-3
COc1ccc(CN(CCC(c2ccccc2OC)C2CCOC(C)(C)C2)C(C)=O)cc1 (centres undefined),22,-3
Clc1ccc(OCc2cn3cccnc3n2)cc1,12,0
O=C1C2C3c4ccccc4C(c4ccccc43)C2C(=O)N1c1ccccn1 (centres undefined),-10,.
COc1ccc(-c2nccc(C3CCCN(C(=O)c4ccc(F)cc4)C3)n2)cc1 (centres undefined),18,-3
Cc1ccc(N2CC(C(=O)NCC3CCN(C(=O)Oc4ccccc4)CC3)CC2=O)cc1C (centres undefined),9,-9
CCN1C(=O)Cc2ccccc2C1C(=O)N1CCOCC1 (centres undefined),-14,0
COc1cc2c(cc1OC)C(COc1cccc(C(F)(F)F)c1)N(C(=O)C1CC1)CC2 (centres undefined),95*,-6
SMILES,mHTT-CaM PPI inh,Pf apPOL inh
Cc1cc(C)cc(OCC(=O)N2N=C(c3ccc(Cl)cc3)CC2(O)C(F)(F)F)c1 (centres undefined),90*,-1
O=[N+]([O-])c1cc(C(F)(F)F)cc([N+](=O)[O-])c1N1CCCC1c1cccs1 (centres undefined),.,-5
Cc1nc2c(SCC(=O)Nc3ccc4c(c3)OCO4)nnc(-c3ccccc3)c2s1,30,11
COc1cccc2c1Oc1[nH]c(-c3ccc(OC)c(OC)c3OC)nc(=S)c1C2,8,0
Cc1cccc2c1NC(=O)C2(c1ccc(O)cc1)c1ccc(O)cc1,21,0
COc1ccccc1NC(=O)c1ccccc1N(Cc1ccccc1)S(=O)(=O)c1ccccc1,-2,-1
Cc1ccc(NCN2C(=O)C3CC=CCC3C2=O)c(C)c1 (centres undefined),5,-2
O=C(NCCc1cccs1)C1CCN(c2cc(N3CCOCC3)ncn2)CC1,-7,-2
CCCCC(=O)NC(c1ccc2c(c1)OCO2)c1cc([N+](=O)[O-])c2cccnc2c1O (centres undefined),99*,-6
CC(=O)Nc1ccc(C(=O)NCc2cccc(Cl)c2)c(N2CCOCC2)c1,9,-2
COc1ccc(/C=C/c2ccc3ccccc3n2)cc1,-75,-9
COc1ccc([C@H]2C[C@@H](O)[C@H](n3cc(-c4ccc(F)cc4)nn3)CN2CC2CCCCC2)cc1,15,-2
CCN(CC)c1ccc(/C=C2/C(=O)ON=C2C)cc1,50*,0
O=C(NC1CCCCCC1)C1CCN(c2ncnc3c2nc2n3CCCCC2)CC1,-4,-1
O=C1OC(Nc2ccc(OC(F)(F)F)cc2)c2ccccc21 (centres undefined),-1,-3
COc1cc(OC)c(NC(=O)c2sc3nc(C)n(C)c(=O)c3c2C)cc1Cl,2,-3
CC(=O)Nc1ccc(C(=O)NCc2ccc(F)c(Cl)c2)c(N2CCCCC2)c1,99*,1
COc1cc(/C=C2/SC(=N)NC2=O)ccc1OCc1ccc([N+](=O)[O-])cc1,20,-4
CSc1noc(-c2ccc(Cl)cc2)c1C(=O)NC(=O)Nc1ccccc1Cl,.,-5
COc1ccc(NC(=O)Cn2ccc3c(=O)[nH]ccc32)cc1,18,53*
CCCCN(CC)S(=O)(=O)c1ccc(C(=O)Nc2nc(-c3ccccn3)cs2)cc1,96*,-7
Cn1cnnc1Sc1ccc([N+](=O)[O-])c2ncccc12,2,5
Nc1ccc(-c2nc3ccc(-c4nc5ccc(N)cc5[nH]4)cc3[nH]2)cc1,51*,5
CC1(C)CC(=O)C2=C(C1)OC(c1ccc(Br)cc1)C(C#N)=C2N (centres undefined),3,0
COc1cc(CN2CCN(c3cccc(C)c3C)CC2)cc(Br)c1O,55*,2
SMILES,mHTT-CaM PPI inh,Pf apPOL inh
CCOC(=O)N1CCN(C(=O)CC2CCN(c3ccnc(NC)n3)CC2)CC1,8,-7
Cc1ccc(NCc2ccc(Cl)nc2)c(NCc2ccc(Cl)nc2)c1,54*,-4
CCN1CCN(C(=O)c2cnn3c(-c4ccc(F)cc4)ccnc23)CC1,-3,-6
Cc1ccc(C)c(NC(=O)Cc2nc(-c3ccccn3)n[nH]2)c1,99*,-12
Cc1ccc(N(C)C(=O)C2CCN(c3ncnc4c3nc3n4CCCCC3)CC2)cc1C,56*,-1
CC1Cc2nc(SCC(=O)Nc3ccc(Cl)cc3)n(Cc3ccccc3)c(=O)c2S1 (centres undefined),1,2
CC1(C)CC(=O)c2sc(NC(=O)c3ccccc3F)nc2C1,-6,-5
CC1=NN(c2cccc(C(=O)O)c2)C(=O)/C1=C/c1ccc(-c2cc(Cl)ccc2Cl)o1,32,-4
O=C(COc1ccccc1[N+](=O)[O-])Nc1cc(C(=O)O)cc(C(=O)O)c1,-6,1
CN(C)C=CC(=N)SCc1c(F)cccc1Cl,.,-10
CCCCc1nc(SCC(=O)Nc2ccc(Br)cn2)n[nH]1,-2,-10
O=[N+]([O-])c1ccccc1OCC(O)CN1CCN(c2cccc(Cl)c2)CC1 (centres undefined),23,-13
CSC[C@H]1CN(CCc2ccccc2)C(=O)[C@@H]1CC(=O)Nc1ccc(Br)cc1,63*,-4
COc1cc([N+](=O)[O-])cc(C=Nc2cccc(Cl)c2Cl)c1O,10,8
Cc1cc(C)c(C#N)c(OC(=O)c2cccs2)n1,.,2
O=C(NCCSc1c[nH]c2ccccc12)c1ccc(Cl)cc1,8,-3
CC(C)(C)NC(=O)Cn1c(Cc2cccnc2)nc2ccccc21,4,-13
O=[N+]([O-])c1ccc(N2CCOCC2)cc1SCc1ccco1,24,-6
Cc1ccnc(NC(c2ccccn2)c2ccc3cccnc3c2O)c1 (centres undefined),100*,-4
